Experimental findings from PubChem BioAssay AID2685 (National Center for Advancing Translational Sciences (NCATS), 2010) are described below.

Out of some 320,000 compounds screened, about 2,100 (0.66%) were called active. Another 53% or so got no clear call; they are omitted. The call rests on the fitted dose curve; in most records, active means well fitted inhibition curve with a large enough effect in the signal ratio, with a control signal flat (not every such curve was filed as active); inconclusive means small, poorly fitted or top-dose-only effect, or effect the other way, or a change in a side signal; inactive means flat fitted curve, though single readings scatter; the % refers to the signal ratio. The sample as a whole holds a higher share of actives than the screen did.
Potency means the concentration at half of the fitted maximal effect.

The assay can be described thus: qHTS Assay for Lipid Storage Modulators in Drosophila S3 Cells.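 On cell number change: cells counted by Cell Tracker Red CMTPX staining in the red channel.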 Conditions: BODIPY lipid droplet fluorescence, 18-24 h, cells fed with added oleic acid; cell number change: measured here: cell count max response; series mostly up to 46.1 µM. The method, boiled down:
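Laser-scanning cytometry quantifies lipid droplet accumulation (500–530 nm total intensity; droplet/cell object ratio) in oleic acid-fed (400 uM added) Drosophila S3 cells treated with a concentration series. 20 uM Triacsin C defined 100% inhibition.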
Take `CC12CC3(C)CC(C)(C1)CC(C(=O)NCC(=O)O)(C2)C3`: the Potency was 1.46 µM (active) and the cell number change is -16.9%. On the same counts, the results for `c1ccc(-c2cncnc2)cc1` are “inactive” and -19.5%. On to `CC1CCCCN1C(=O)Cn1c(=O)n(CCC(=O)NCc2ccco2)c(=O)c2sccc21` (centres undefined), for which the Potency result was “inactive” and the cell number change was -5.81%.

Consider `O=c1cc(CN2CCOCC2)c2cc(Cl)c(O)cc2o1`, for which the Potency result is “inactive” and the cell number change was -11.3%. Taken in the same sequence, the figures for `CC(=O)Nc1ccc(NC(=O)CC(NC(=O)c2ccccc2)c2ccccc2)cc1` (centres undefined) were “inactive” and 19%. On the same counts, the results for `COc1ccc(CNC(=O)[C@H](C)NC(=O)C2CCN(S(=O)(=O)c3ccc(C)cc3)CC2)cc1` are “inactive” and -4.43%. `CC(C)(CO)NC12CC3CC(CC(C3)C1)C2`: the Potency was 0.058 µM (active) and the cell number change was -20.6%. On to `CC(C(=O)N1CCc2ccccc21)N1CCN(c2ccccn2)CC1` (centres undefined), for which the Potency was 23.1 µM (active) and the cell number change was 18%. With `CN(C(=O)CSc1nc2sc3c(c2c(=O)n1C)CCC3)C1CCS(=O)(=O)C1` (centres undefined), the Potency entry was “inactive” and the cell number change came to -5.19%.

On to `Cc1cccc(C)c1NC(=S)NN1CCN(C)CC1`, for which the Potency is 23.1 µM (active) and the cell number change was -31.3%. Taken in the same sequence, the figures for `COC(=O)CNC(=O)c1cc(OC)cc(OC)c1` were “inactive” and 7%.

For the molecule `CCOC(=O)c1ccc(NS(=O)(=O)c2c(C)[nH]c(C)c2C(=O)N2CCCCC2)cc1`, the Potency entry was “inactive”.

Take `c1ccc(CN(Cc2ccco2)C(c2ccncc2)c2nnnn2C2CCCC2)cc1` (centres undefined): the Potency entry was “inactive”. In the case of `CC1(C)CC(=O)C=C(NCCc2ccccc2)C1`, the Potency entry is “inactive” and the cell number change worked out at 5.18%. In the case of `CC(C)[C@H](NS(=O)(=O)c1ccccc1)C(=O)OCn1nnc2ccccc2c1=O`, the Potency entry was “inactive”.

With `CCOC(=O)c1ccc(NC(=O)CSc2nnc(-c3ccncc3)n2C)cc1`, the Potency result is “inactive” and the cell number change was determined as 3.98%.

Consider `O=C(c1ccc(C(F)(F)F)cc1)N1CCN(S(=O)(=O)c2ccc3c(c2)OCCCO3)CC1`, for which the Potency entry is “inactive” and the cell number change turned out to be 3.78%.

`CCOC(=O)N1CCN(CC(O)COc2ccc3c(c2)CCC3)CC1` (centres undefined): the Potency result is “inactive” and the cell number change is -3.83%. In the case of `Cc1ccc(-c2nn(CC(=O)O)c(=O)c3ccccc23)cc1`, the Potency result is “inactive” and the cell number change stood at -4.34%. For `Cc1ccc(-n2c(SCc3cn4ccsc4n3)nc3ccccc3c2=O)cc1`, the Potency entry was “inactive” and the cell number change is -7.5%.

Turning to `CC(=O)Nc1ccc(SCCN2CC[C@@H](C(C)(C)C)CCC2=O)cc1`, the Potency entry was “inactive” and the cell number change was -1.32%. On the same counts, the results for `CCC(C)OC(=O)C1=C(C)OC23OC(N)=C(C#N)C12C(=O)c1ccccc13` (centres undefined) are “inactive” and 2.42%. For `COc1ccc(NC(=S)NC(=O)C2CCC2)cc1`, the Potency result is “inactive” and the cell number change was -5.57%. Regarding `Cc1cc(C)nc(SCC(=O)Nc2nccs2)n1`, the Potency result was “inactive” and the cell number change was 13.1%. Turning to `CCOc1ccc(C(=O)OCC(=O)N2CCCC2)cc1OCC`, the Potency entry is “inactive” and the cell number change was -21%.

For `Cc1ccc(/C=N/NC(=O)c2nnn(-c3nonc3N)c2C)o1`, the Potency result is “inactive” and the cell number change turned out to be -13.6%. `O=C(CCN1C(=O)/C(=C/c2ccc(F)cc2)SC1=S)N[C@@H](CO)Cc1ccccc1`: the Potency was 29.1 µM (active) and the cell number change is -1.15%. On the same counts, the results for `CC(=O)c1nn(-c2cccc(Br)c2)cc1C(=O)c1ccccc1` are “inactive” and -13.8%. Take `Cc1ccc(S(=O)(=O)N2CCc3ccccc3C2CN2C(=O)c3ccccc3C2=O)cc1` (centres undefined): the Potency entry is “inactive”. For `CCN(C(=O)CCC(=O)N(CC)c1ccccc1)c1ccccc1`, the Potency entry is “inactive” and the cell number change was -0.108%.

On to `Cc1[nH]n(-c2ccccc2)c(=O)c1N=Nc1ccc(C(N)=O)cc1`, for which the Potency result is “inactive” and the cell number change was 15.5%. On the same counts, the results for `O=C(CNC(=O)c1ccncc1)N/N=C/c1cc(Br)ccc1O` are “inactive” and -8.8%. On the same counts, the results for `COc1ccc(CCNc2ncnc3sc(C)cc23)cc1OC` are 4.11 µM (active) and -27%. `CCCN(CC1CC1)C(=O)COC(=O)c1[nH]c(C)c(C(=O)OCC)c1C`: the Potency result is “inactive” and the cell number change was determined as -17.3%. Take `Cc1c(/C=N/N=C2\CCC3C4CCc5cc(O)ccc5C4CCC23C)cnn1C` (centres undefined): the Potency entry is “inactive” and the cell number change amounted to 13.3%.

Regarding `COc1cccc(NC(=O)CSc2nc3scc(C)c3c(=O)[nH]2)c1`, the Potency is 0.58 µM (active) and the cell number change is 2.56%. On the same counts, the results for `CCOc1ccccc1Oc1nc(-c2ccccc2O)nc2ccccc12` are “inactive” and 16.3%. `COc1cc2c(cc1OC)n(CC(=O)NC1CCCCCC1)n1c(C)cc(=O)nc21`: the Potency is 8.2 µM (active) and the cell number change came out at -21.9%.

Turning to `Cc1cccc(NC(=O)CSc2nc3ccccc3nc2N2CC(C)OC(C)C2)c1` (centres undefined), the Potency result was “inactive” and the cell number change is 8.93%. With `Cc1cc(C(=O)NC2CCCCC2)c(C)n1-c1ccc(F)cc1`, the Potency result is “inactive” and the cell number change was determined as 2.04%.

Regarding `Cc1ccc(N=Cc2ccc(O)cc2O)cc1F`, the Potency entry was “inactive”. Regarding `CCOc1ccc(NC(=O)NC(C)c2ccc3c(c2)OCO3)cc1` (centres undefined), the Potency result is “inactive” and the cell number change was found to be -0.862%.

As to `COc1ccc(/C=C2\SC(=O)N(CCNC(=O)C3CC4C=CC3C4)C2=O)cc1` (centres undefined), the Potency entry was “inactive”. On to `Cc1cc(C)n(-c2nnc(C)n2/N=C/c2ccccc2F)n1`, for which the Potency result was “inactive” and the cell number change was determined as 19.1%. On the same counts, the results for `O=C(CN1C(=O)C(=O)N(C2CCCC2)C1=O)NCCc1ccc(Cl)cc1Cl` are 4.11 µM (active) and -0.378%.
